mcGAS MS inh: mouse cGAS inhibition by mass spec. Q8C6L5. recombinant mouse cGAS, cGAMP by RapidFire MS. inhibition, % at 12.5 µM. actives 0.18% (n = 130,000). AID 1259397;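 active = inhibition of cGAS enzyme activity at or above 60%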;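 also: enzyme stimulated by 45 bp dsDNA with ATP and GTP substrates; cGAMP share of summed cGAMP plus half ATP and half GTP signals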
Target sequence (Q8C6L5 whole entry, looked up): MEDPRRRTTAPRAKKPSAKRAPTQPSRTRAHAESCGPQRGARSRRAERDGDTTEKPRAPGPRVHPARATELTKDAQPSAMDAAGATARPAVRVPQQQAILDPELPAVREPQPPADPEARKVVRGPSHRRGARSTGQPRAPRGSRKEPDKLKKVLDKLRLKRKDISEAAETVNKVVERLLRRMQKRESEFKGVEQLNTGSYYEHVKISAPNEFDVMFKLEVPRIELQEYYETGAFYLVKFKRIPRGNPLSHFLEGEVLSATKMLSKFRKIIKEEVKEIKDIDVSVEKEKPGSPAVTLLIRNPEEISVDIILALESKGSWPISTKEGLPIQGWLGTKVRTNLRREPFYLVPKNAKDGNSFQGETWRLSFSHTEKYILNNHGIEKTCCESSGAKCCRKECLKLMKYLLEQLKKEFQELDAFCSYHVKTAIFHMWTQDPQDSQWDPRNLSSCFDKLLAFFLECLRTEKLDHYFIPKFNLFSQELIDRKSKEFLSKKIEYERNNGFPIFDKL
* hit, by the source's call; ! = not active in a repeat. This excerpt belongs to a sample that is enriched for hits.

What do the screens show for `O=C(COc1ccc(Cl)c2ccccc12)Nc1ncccc1O`?
mcGAS MS inh: 94.6*

How did N=C1/C(=C/c2cccs2)C(=O)N=C2SC(c3ccccc3)=NN12 do in these assays?
mcGAS MS inh: 44.6

Results for Cc1cc(N2C(=O)c3oc4ccccc4c(=O)c3C2c2cccc(Cl)c2)no1 (stereo not given) ?
mcGAS MS inh: -1.5

What do the screens show for `O=c1c2cc([N+](=O)[O-])ccc2nc2n1CCC2=Cc1ccccc1`?
mcGAS MS inh: 0.5

How did Cc1ccc2c(c1)c(CNC(=O)CCc1c(C)nn(C)c1C)nn2C do in these assays?
mcGAS MS inh: -22.7

Results for Cc1ccc(-n2ncc3c(=O)n(NC(=O)c4cc5ccccc5oc4=O)cnc32)cc1C ?
mcGAS MS inh: -5.0

What do the screens show for `Cc1ccc2c(c1)c(CNC(=O)c1ccccc1C1CCNC1)nn2C` (stereo not given)?
mcGAS MS inh: -19.3

Results for CCCN1CCCC1C(=O)N1CCCN(Cc2nccn2C)CC1 (stereo not given) ?
mcGAS MS inh: 93.6*

What do the screens show for `N=C1c2ccccc2CN1c1ccc(-c2ccc(N3Cc4ccccc4C3=N)cc2)cc1`?
mcGAS MS inh: -2.0

What do the screens show for `Cc1cc(N2C(=O)c3oc4ccc(F)cc4c(=O)c3C2c2cccc([N+](=O)[O-])c2)no1` (stereo not given)?
mcGAS MS inh: -8.5

Results for COc1ccc(OC)c(CNCc2c(C)nc3ccccn23)c1 ?
mcGAS MS inh: -2.6

Results for CC[n+]1c2ccccc2cc2ccccc21 ?
mcGAS MS inh: -0.7

Results for CCOC(=O)NNC(=O)c1cc(C)oc1C ?
mcGAS MS inh: -12.2

Results for CC1(C)c2sc(=O)[nH]c2SC2C3CCC(C3)C21 (stereo not given) ?
mcGAS MS inh: -5.5

What do the screens show for `Cc1coc(-c2ccc(C)c(NC(=O)c3cccc(NS(C)(=O)=O)c3)c2)n1`?
mcGAS MS inh: -8.6

How did O=C(COc1ccc(Cl)c2ccccc12)NCC(F)(F)F do in these assays?
mcGAS MS inh: -6.7

How did CCOc1cccc(-c2ccc3nc(-c4ccccc4)c(CCC(=O)N(CC)CC)n3c2)c1 do in these assays?
mcGAS MS inh: -0.4

How did Cc1cccnc1NC(=O)NC1(c2ccc(F)cc2)CCC1 do in these assays?
mcGAS MS inh: 78.1*

What do the screens show for `S=c1nc(-c2ccccc2)c(-c2ccccc2)n[nH]1`?
mcGAS MS inh: -13.1

Results for CC(C)n1c(N)nc2cc(Br)ccc21 ?
mcGAS MS inh: 3.8

What do the screens show for `Cc1ccc(C=Cc2sc3ccccc3[n+]2CCCS(=O)(=O)O)cc1`?
mcGAS MS inh: 85.5*

How did COc1ccc(Cn2cccc(C)c2=O)c(Cl)c1 do in these assays?
mcGAS MS inh: -3.3

Results for CCOc1ccc(CN2CCC3(CC2)c2ccccc2[C@@H](NC(=O)COc2ccccc2)[C@@H]3O)cc1 ?
mcGAS MS inh: -12.0

How did CC1CN(C(=O)Nc2ccc(OCc3cccnc3)cc2)CC(C)O1 (stereo not given) do in these assays?
mcGAS MS inh: -5.6

How did CCOC(=O)CCC(=O)O[C@H]1[C@H](O[C@@H]2[C@@H](C)[C@H](O[C@H]3C[C@@](C)(OC)[C@@H](O)[C@H](C)O3)[C@@H](C)C(=O)O[C@H](CC)[C@@](C)(O)[C@H](O)[C@@H](C)C(=O)[C@H](C)C[C@@]2(C)O)O[C@H](C)C[C@@H]1N(C)C do in these assays?
mcGAS MS inh: -7.2

How did Cc1c(C(=O)NC2CC2)c(C(F)(F)F)nn1C1CCCN(C(C)C)C1 (stereo not given) do in these assays?
mcGAS MS inh: -6.2

What do the screens show for `O=C(CCc1cccnc1)N1CCC(c2ccnc(-c3cccc(O)c3)c2)C1` (stereo not given)?
mcGAS MS inh: -18.2

Results for O=C(O)CN1C(=O)C(=NN2C(=O)CSC2=S)c2ccccc21 ?
mcGAS MS inh: 92.3*

How did N#Cc1ccc(S(=O)(=O)Oc2ccccc2C(=O)N2CCOCC2)cc1 do in these assays?
mcGAS MS inh: -1.1

What do the screens show for `O=C1CC(C(F)(F)F)N(C(=O)COC(=O)c2cccc(OCC3CCCO3)c2)c2ccccc2N1` (stereo not given)?
mcGAS MS inh: 94.0*

Results for N#Cc1cc(I)c(O)c([N+](=O)[O-])c1 ?
mcGAS MS inh: 95.4*

How did COC(=O)c1ccc(=O)n(CC(=O)Nc2ccc(OC)cc2OC)c1 do in these assays?
mcGAS MS inh: -9.0

Results for N#Cc1ccc(OCCn2nccc2-c2ccncc2)cc1 ?
mcGAS MS inh: -11.2

Results for Cn1c(O)c(C=Nc2ccccc2N)c(=O)n(C)c1=O ?
mcGAS MS inh: -4.9

How did O=C(Nc1ncc([N+](=O)[O-])s1)c1cccs1 do in these assays?
mcGAS MS inh: 85.8*

Results for NC(=O)c1c(NC(=O)CSCC(=O)O)sc2c1CCCC2 ?
mcGAS MS inh: -3.2

What do the screens show for `CS(=O)(=O)c1nnnn1-c1ccccc1Cl`?
mcGAS MS inh: 21.5

How did CC(C(=O)NCc1cccs1)n1c(=O)c(C#N)c2n(c1=O)CCCCC2 (stereo not given) do in these assays?
mcGAS MS inh: -13.8

What do the screens show for `CC(=O)Oc1ccc(CN2C(=O)C(C)(C)ON=C2c2ccc(C)cc2)cc1`?
mcGAS MS inh: 87.3*

Results for N#Cc1ccc([N+](=O)[O-])c(O)c1 ?
mcGAS MS inh: -7.8

Results for CC1Sc2ccc(-c3ccco3)cc2N(Cc2ccccc2Cl)C1=O (stereo not given) ?
mcGAS MS inh: 69.4*

What do the screens show for `Cc1cccc(CN2CCC(CO)(Cc3ccccc3)CC2)c1`?
mcGAS MS inh: -3.1

Results for COC(=O)C1=C(C)NC(C)=C(C(=O)OC)C1C(=O)OCc1csc(C)n1 ?
mcGAS MS inh: -3.4

What do the screens show for `O=C(Nc1cc(C(F)(F)F)ccc1N1CCCCC1)c1ccoc1`?
mcGAS MS inh: -5.0

What do the screens show for `Nc1cc(S(=O)(=O)Nc2ccc(Cl)cc2)ccc1Cl`?
mcGAS MS inh: 15.7

Results for CCOC(=O)CCC(=O)OC1C(OC2C(C)C(OC3CC(C)(OC)C(O)C(C)O3)C(C)C(=O)OC(CC)C(C)(O)C(O)C(C)C(=O)C(C)CC2(C)O)OC(C)CC1N(C)C (stereo not given) ?
mcGAS MS inh: 98.6*

Results for O=C1CN(C(=O)c2cc(-c3cccc(F)c3)no2)CCN1 ?
mcGAS MS inh: 6.2

Results for O=C(N[C@H](CO)Cc1ccccc1)C1CC=CCC1C(=O)N1CCc2c([nH]c3ccccc23)C1 (stereo not given in full) ?
mcGAS MS inh: -5.8

What do the screens show for `Cc1[nH]n(-c2nc3ccccc3[nH]2)c(=O)c1C1OC(=O)c2ccccc21` (stereo not given)?
mcGAS MS inh: 98.6*

Results for Cn1c(=O)c2c(nc(Cl)n2CC(=O)N2c3ccccc3NC(=O)C23CCCC3)n(C)c1=O ?
mcGAS MS inh: 1.7
